The structures appear in SMILES notation. Where “and” joins values, the source holds several entries; their conditions need not be identical. Equal values may be shown once. Results filed as inconclusive are left out. Calls of active or inactive are those of the source. Calls follow the shape of the dose curve; as a rule, active = well fitted curve in either direction with a large enough effect (not every such curve was filed as active); inconclusive = small, poorly fitted or top-dose-only effect, or another doubt; inactive = flat fitted curve, though single readings scatter.
% is scaled to controls: 0 for no effect and ±100 for the full control effect.

The first test is described as follows: NFAT Signaling Pathway (AID 444). As to conditions: Jurkat NFAT-bla M1, carbachol, beta-lactamase ratio, 5 h; at 7.69 µM (top of the series). From the text: NCGC Assay Overview: The nuclear factor of activated T cells (NFAT) family of transcription factors has been found primarily in most immune system cells and some other non-immune cells. NFAT plays the immunomodulatory role, primarily in T-cell activation and differentiation. NFAT target genes are also involved in the regulation of apoptosis and differentiation in non-immune cell types. The NFAT sequence was engineered to the upstream of the ?-lactamase reporter gene and transfected into Jurkat cells with co-transfection of muscarinic receptor1 [provided by Invitrogen Corp]. When an extracellular stimulus, such as carbachol, binds to the GPCR M1 receptor, it stimulates a signaling cascade that activates NFAT response element and ?-lactamase expression by phosphorylating the NFAT binding protein. This cell based ?-lactamase reporter gene assay can accurately monitor any changes occurring along the NFAT pathway, and can be used for screening small molecule inhibitor or activator upon activation by carbachol EC50 concentration. A small molecular library were screened in a titration series resulting in AC50s (can be either IC50s or EC50s).
NCGC Assay Protocol Summary: The cells were prepared in RPMI 1640 medium containing 0.1% dialyzed FBS and 25 mM HEPES at 1.6 x 10^6cell/ml. The assay was performed in 1536-well plate format as follows: 5 ul of cell preparation 23 nl of compounds 1ul of carbachol (final concentration 1 uM) Briefly centrifuge the plates and incubate at 37 °C for 5 hours 1 ul of CCF4 dye mixture Incubate the plates at RT for 1 hour Read the plate in EnVision plate reader (Ex= 405nm, and Em1=460nm and Em2=530nm). The %Activity was determined from the ratio of 460nm/530nm. Data normalization and AC50 calculations were accomplished using GeneData software.
Take `Cc1cccc(Nc2cc(Cl)nc(SCC(=O)O)n2)c1C`: the activity change, negative = inhibition was 11.7% (inactive).

Staying with this test, now noted: Jurkat NFAT-bla M1, carbachol, beta-lactamase ratio, 5 h; at 17.2 µM (top of the series).
As to `CC1(C)OC(=O)NC1=O`, the activity change, negative = inhibition is -1.86% (inactive).
Still for that read-out and setting: the result for `CC[C@H]1CN2CCc3cc(OC)c(OC)cc3[C@@H]2C[C@@H]1C[C@H]1NCCc2cc(OC)c(OC)cc21` reads -131% (active); that for `C#CCN(C)Cc1ccccc1`, 4.68% (inactive) and -0.725% (inactive).
Same read-out and setting: next, `CN1[C@@H]2CC(OC(=O)[C@H](CO)c3ccccc3)C[C@H]1[C@@H]1O[C@@H]12` (stereo not given in full): -78.1% (active); `CCN(CC)CCNC(=O)c1cc(Cl)c(N)cc1OC`: -0.325% (inactive) and -6.2% (inactive); `COC(=O)C1=C(C)NC(C)=C(C(=O)OC)C1c1ccccc1[N+](=O)[O-]`: -7.96% (inactive).
On the same count and under the same terms, the result for `CN(C)CCCN1c2ccccc2Sc2ccc(Cl)cc21` reads -73.6% (active); that for `CNCCCC1c2ccccc2C=Cc2ccccc21`, -94% (active).
As to `c1ccc2c(CC3=NCCN3)cccc2c1`, the activity change, negative = inhibition is -19.1% (inactive).
The same measure, in the same setting: next, `OCC(O)CN1CCN(c2ccccc2)CC1` (stereo not given): 8.65% (inactive); `CCCCN1CCCC[C@H]1C(=O)Nc1c(C)cccc1C`: 3.05% (inactive); `Nc1ccc(S(=O)(=O)NC(=O)c2ccccc2)cc1`: 7.31% (inactive) and -26.1% (inactive).
Same read-out and setting: next, `CC(C)NC[C@H](O)c1ccc(O)c(O)c1`: -6.44% (inactive) and -3.44% (inactive); `CSc1ccc2c(c1)N(CCC1CCCCN1C)c1ccccc1S2` (stereo not given): -83% (active); `CCC(=O)c1ccc(O)cc1`: -1.37% (inactive).
For the compound `Cc1cc(CC(=O)O)n(C)c1C(=O)c1ccc(Cl)cc1`, the activity change, negative = inhibition was 1.18% (inactive).
On the same count and under the same terms, the result for `CCn1cc(C(=O)O)c(=O)c2cnc(N3CCNCC3)nc21` reads -4.81% (inactive); that for `Nc1ncnc2c1ncn2[C@@H]1O[C@H](CO)[C@@H](O)[C@H]1O`, -4.17% (inactive); that for `COc1ccc(Cl)cc1C(=O)NCCc1ccc(S(=O)(=O)NC(=O)NC2CCCCC2)cc1`, -3.12% (inactive) and -29.5% (inactive).
In the case of `Nc1ccc(S(=O)(=O)Nc2ccc(Cl)nn2)cc1`, the activity change, negative = inhibition was 9.43% (inactive).
Same read-out and setting: the result for `NS(=O)(=O)c1cc2c(cc1Cl)NC(CSCc1ccccc1)=NS2(=O)=O` reads -9.25% (inactive) and 1.09% (inactive).
Still for that read-out and setting: the result for `CC(CN1c2ccccc2Sc2ccccc21)N(C)C` (stereo not given) reads -73.5% (active).
`C[C@@H]1C[C@H]2[C@@H]3C[C@H](F)C4=CC(=O)C=C[C@]4(C)[C@@]3(F)[C@@H](O)C[C@]2(C)[C@@]1(O)C(=O)CO`: the activity change, negative = inhibition was -28.6% (inactive).
Still for that read-out and setting: the result for `CNC(=O)Oc1ccc2c(c1)[C@]1(C)CCN(C)[C@@H]1N2C` reads 5.79% (inactive).
On the same count and under the same terms, next, `Cc1c(Cl)cccc1Nc1ccccc1C(=O)O`: -35.5% (inactive); `Cc1ncc([N+](=O)[O-])n1CC(O)CCl` (stereo not given): -27.2% (inactive).
Same read-out and setting: the result for `Cn1cc[nH]c1=S` reads -4.58% (inactive); that for `Cc1cc2c(cc1S(N)(=O)=O)S(=O)(=O)CCC2`, 1.69% (inactive).

The same test, now with this note: Jurkat NFAT-bla M1, carbachol, beta-lactamase ratio, 5 h; at 38 µM (top of the series).
Turning to `C#CCN(C)Cc1ccccc1`, the activity change, negative = inhibition was 4.11% (inactive).
Same read-out and setting: next, `Nc1cc(=O)[nH]c(N)n1`: -0.946% (inactive); `CC1=C(CC(=O)O)c2cc(F)ccc2/C1=C\c1ccc(S(C)(=O)=O)cc1`: 13.8% (inactive).
The same measure, in the same setting: the result for `CCN(CC)CCNC(=O)c1cc(Cl)c(N)cc1OC` reads 4.1% (inactive); that for `NC(N)=NCCC[C@H](N)C(=O)O`, -0.248% (inactive); that for `CC1=C(CC(=O)O)c2cc(F)ccc2/C1=C\c1ccc(S(C)=O)cc1` (stereo not given), 2.92% (inactive).
As to `Cc1cc(N)c2ccccc2[n+]1CCCCCCCCCC[n+]1c(C)cc(N)c2ccccc21`, the activity change, negative = inhibition is -78.7% (active).
Same read-out and setting: the result for `C=Cc1c(C)c2cc3[nH]c(cc4nc(cc5nc(cc1[nH]2)C(C)=C5CCC(=O)O)C(CCC(=O)O)=C4C)c(C)c3C=C` reads 10.7% (inactive); that for `COc1ccc(Cl)cc1C(=O)NCCc1ccc(S(=O)(=O)NC(=O)NC2CCCCC2)cc1`, 0.0491% (inactive); that for `CCCCCCCCCCCCCCCC(=O)NCCO`, 9.44% (inactive).
On the same count and under the same terms, the result for `CC(C)C(=O)c1c(C(C)C)nn2ccccc12` reads -1.94% (inactive).

The record behind these values is PubChem BioAssay (NCATS).
